The panel holds about 79,000 compounds, 15% with a hit somewhere; the sample as a whole holds those more often. A number with no mark means an inactive call. Activity calls are given as the source filed them. No stated cut-off is given here; in the data, active means growth inhibition above about 70%; inactive means the rest.
What was measured:
[1] = NCI Yeast Anticancer Drug Screen. Data for the rad50 strain (AID 155);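 further: 0% = growth of vehicle-only cultures of the same strain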; settings: S. cerevisiae rad50 strain growth inhibition; at 50.0 µM; hits give high values
Outline: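 Vehicle-treated cultures provide the reference for the growth inhibition reported for compound-exposed, repair-deficient yeast.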

[2] = NCI Yeast Anticancer Drug Screen. Data for the mec2-1 strain (AID 157); settings: S. cerevisiae mec2-1 strain, at 50.0 µM, hits give high values
Outline: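 Using mec2-1 yeast: add compound, measure growth, express inhibition versus vehicle-treated cultures.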

[3] = NCI Yeast Anticancer Drug Screen. Data for the sgs1 mgt1 strain (AID 161);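 further: 0% = growth of cultures given vehicle only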; settings: S. cerevisiae sgs1 mgt1 strain, at 50.0 µM, hits give high values
Outline: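 Growth of a repair-deficient yeast mutant was monitored after compound treatment and expressed as inhibition relative to vehicle-treated cultures.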

[4] = NCI Yeast Anticancer Drug Screen. Data for the cln2 rad14 strain (AID 165);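 further: 0% = growth equal to vehicle treated cultures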; settings: S. cerevisiae cln2 rad14 strain, at 50.0 µM, hits give high values
Outline: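 Yeast strain cln2 rad14, bearing defects in cell cycle control and DNA repair, serves as the test system; values reflect growth inhibition compared with vehicle.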

[5] = NCI Yeast Anticancer Drug Screen. Data for the bub3 strain (AID 167); settings: S. cerevisiae bub3 mutant strain, at 50.0 µM, hits give high values
Outline: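 Mutant yeast screening strain plus compound; vehicle-treated cultures serve as the 0% inhibition reference.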

[6] = NCI Yeast Anticancer Drug Screen. Data for the mlh1 rad18 strain (AID 175); settings: S. cerevisiae mlh1 rad18 strain growth inhibition; at 50.0 µM; hits give high values
Outline: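 Steps: expose repair-defective yeast to compound; measure growth; express inhibition against vehicle-treated controls.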

SMILES	growth inhibition [1]	growth inhibition [2]	growth inhibition [3]	growth inhibition [4]	growth inhibition [5]	growth inhibition [6]
CC[N+](C)(C)c1ccc(/C=C(/C#N)C(=O)OC)cc1	7.55%	9.8%	12.8%	11.2%	-1.2%	-1.55%
CC1=C(C(=O)NN)CC/C1=N\N	-25.4%	-18.8%	-11.5%	-10.6%	-9.3%	-10.6%
N[N+]1(CCS(N)(=O)=O)CCOCC1	-1.95%	-12.6%	-0.9%	-31.2%	-8.3%	13.5%
COCN(Cc1ccccc1)C[Si](C)(C)C	39.5%	2%	1.3%	-20%	14.2%	-9.6%
COc1ccc(C(C#N)NC23CC4CC(CC(C4)C2)C3)cc1OC (stereo not given)	-11.8%	-19.8%	-25.1%	-15.2%	-56.2%	-19.5%
CC(=O)Nc1nc(C)c(CCCOc2ccc([N+](=O)[O-])cc2)c(Cl)n1	1.65%	11.4%	4%	1.4%	27.1%	12.2%
CC1CCC2(C)CCC3(C)C(=CCC4C5(C)CCC(O)C(C)(C)C5CCC43C)C2C1C (stereo not given) (tested in a mixture with another compound)	23.8%	-20.8%	9.95%	-5.8%	0.6%	17.1%
CCCc1cc(=O)n(CCCc2ccccc2)c(=O)n1CCCc1ccccc1	10.3%	-8.7%	-8.95%	-36.1%	-3.65%	16%
CCCOc1cc2c(cc1C(C)c1ccc(OC)cc1)OCO2 (stereo not given)	9.8%	-4.35%	15.8%	-1.9%	-14.4%	-53%
Cc1cc(N(CCC#N)CCC#N)ccc1/C(N=Nc1ccc(Cl)cc1)=N\NC(=O)c1cc(Cl)ccc1O	-16.6%	-16.1%	-31.1%	-20.2%	-29.6%	-59.5%
CCOC(=O)C1=C(NC(C)(C)C)OC/C1=N\NC(=O)Cc1ccccc1	42.8%	-3.6%	21.2%	16.6%	26.2%	28.1%
COc1cc2c(cc1OC)C(C(=O)O)C(c1ccccc1)N(C)C2=O (stereo not given)	-36.8%	-11.8%	-6.5%	19.4%	-13.2%	3.25%
N#CC(C(=O)CCC(=O)Nc1ccc(Cl)c(Cl)c1)c1ccc(Cl)cc1 (stereo not given)	-12.9%	-29.9%	18.1%	15.4%	8.4%	-2.2%
Cc1ccc(OCCNCCO)cc1	23.3%	-11.4%	6.3%	10.4%	-1.2%	18.2%
Cc1nc(C(N)=S)sc1C(=O)CC(=O)C(=O)Nc1c(C(C)C)cccc1C(C)C	-28.1%	-41.6%	-31.8%	-24.9%	-8.55%	-22.1%
CC(C)CCCC(C)C1CCC2C3CC=C4CC(OP(=O)(O)OC5CCC6(C)C(=CCC7C6CCC6(C)C(C(C)CCCC(C)C)CCC76)C5)CCC4(C)C3CCC12C (stereo not given)	-7.55%	-23.8%	-3.65%	7.8%	-7.6%	-5.5%
NC1C2CC3CC1CC(C2)O3 (stereo not given)	-10.8%	-8.1%	-9.4%	-68.5%	7.45%	-14.3%
CC[N+](C)(CC)Cc1ccc([NH-])c([NH-])c1.[Cl][Pt+2][Cl]	35.1%	27.4%	36%	37.2%	-13.7%	28.4%
C/C(=N\NC(=O)CC(=O)N(C(=O)c1ccccc1Cl)c1ccc(C)cc1)c1ccc(Cl)cc1	-0.5%	-8.95%	-25.4%	-15.8%	-4.25%	-6.1%
COc1cccc(C2c3cc4c(cc3OC(Nc3ccccc3)C2C)OCO4)c1OC (stereo not given)	-28.4%	6.25%	-28.1%	3.35%	-36.9%	-21.4%

SMILES	growth inhibition [1]	growth inhibition [2]	growth inhibition [3]	growth inhibition [4]	growth inhibition [5]	growth inhibition [6]
CN(C=O)c1ccc([N+](=O)[O-])cc1	7.1%	-6.5%	-7.15%	5.7%	1.4%	-3.4%
CCOC1CCC(C(=O)CC)C(C#N)(C#N)C1(C#N)C#N (stereo not given)	22.6%	13.7%	4.75%	12.8%	11.8%	7.8%
CCCNc1nc(N)[nH]c(=O)c1NC=O	2.45%	-9.25%	-6.7%	-12.3%	-15%	-0.85%
C/C(=N\NC(=O)c1ccncc1)c1ccccc1Cl	-23.3%	-23.9%	-16.1%	-13.3%	-75.8%	-17.4%
O=C1C(=O)c2ccccc2C(O)=C1CCCc1ccc(S(=O)(=O)c2ccccc2)cc1	2.35%	11.8%	0.7%	55.1%	16.2%	9.2%
NNC1CCN(Cc2ccccc2)CC1	2.5%	-16.8%	0.25%	22.2%	-1.9%	14.2%
CCCCCC(=O)OC[n+]1ccc2c(C)c3[nH]c4ccc(OC)cc4c3c(C)c2c1	87.8% (active)	91.8% (active)	90.2% (active)	89.3% (active)	87.1% (active)	91.5% (active)
CN1C(=O)C(O)C[C@@H]1c1ccc(F)cc1 (stereo not given in full)	-5%	6.8%	12.7%	16.6%	-0.25%	-30.4%
CCCNc1nc2c(s1)c1c(O)c3c(O)c(C)c4c(c32)C(=O)C(C)(O/C=C\C(OC)C(C)C(OC(C)=O)C(C)C(O)C(C)C(O)C(C)/C=C/C=C(/C)C(=O)N1)O4 (stereo not given)	8.75%	9.7%	3.2%	10.2%	14.2%	17.3%
O=c1c2ccccc2c2ccccc2n1C(c1ccccc1)c1ccccc1	-43%	-4.9%	3.25%	-12.6%	-11.5%	-2%
CC(C)=C1OC(=O)C1(C)C	-5.75%	15.7%	1.5%	17.4%	5.5%	-12.6%
CN(C)c1ccc(-c2cc(C(=O)O)c3cc(I)ccc3n2)c(Cl)c1	45.9%	30.6%	36.5%	51.4%	46.1%	35.8%
Cc1ccc(-c2cc(=O)c3cccc(CC(=O)O)c3o2)cc1	47.4%	-38.9%	-20.5%	-3.45%	-25.8%	-1.2%
CC(C)(C)OC(=O)NC(CSCc1ccc(C(=O)c2ccccc2)cc1)C(=O)O (stereo not given)	-23.9%	-28.1%	-15.3%	10.6%	-12.8%	-2.3%
C/C(C/C(C)=N/O)=N/O	-8.6%	-5.85%	2.8%	0.45%	-2.55%	17.7%
Cc1c(-c2ccccc2)cc(O)c2nc3ccccc3n12	-31.2%	6.45%	-16.6%	2.45%	11.9%	-36.9%
NC(=S)N/C=C(/c1ccc(Cl)cc1Cl)S(=O)(=O)Cc1ccc(Cl)cc1Cl	6.85%	-6.7%	9.6%	6.95%	0.2%	9.7%
COc1cc(C2c3c(oc4ccccc4c3=O)Oc3oc4ccccc4c(=O)c32)cc(OC)c1O	-17.4%	4.65%	5.25%	31.9%	-0.3%	-13.1%
COc1cc2ccc3c[n+](C)ccc3c2cc1OC	2.25%	-30.9%	-13.4%	-22.4%	-20.9%	-57.6%
CCCCS(=O)(=O)C1CCCC1=O (stereo not given)	-3.5%	5.5%	-2.55%	-7.1%	1.45%	1.9%

Source: PubChem BioAssay (NCI)
